A number with no mark means an inactive call. Results filed as inconclusive are left out. Active and inactive are the calls of the source. Unless noted, calls follow the shape of the dose curve; as a rule, active = well fitted curve in either direction with a large enough effect (not every such curve was filed as active); inconclusive = small, poorly fitted or top-dose-only effect, or another doubt; inactive = flat fitted curve, though single readings scatter.

Assay [1] deals with Lysosomal acid glucosylceramidase (Homo sapiens) (UniProt P04062). In words: Glucocerebrosidase-p2 (AID 348; in the data active = potency below about 10 µM; also: potency is read from the fitted curve at half-maximal effect). As to conditions: purified GBA, blue fluorogenic substrate, 40 min. The method in brief: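 Compounds titrated from 0.6 nM upwards against 0.2 nM enzyme in pH 5.9 citric acid/KH2PO4, taurocholate, tween-20; blue fluorogenic substrate 80 uM, 40 min room temperature, stopped and read Ex 365/Em 440 for AC50.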
Lysosomal acid glucosylceramidase (Homo sapiens), sequence (P04062 whole entry, looked up): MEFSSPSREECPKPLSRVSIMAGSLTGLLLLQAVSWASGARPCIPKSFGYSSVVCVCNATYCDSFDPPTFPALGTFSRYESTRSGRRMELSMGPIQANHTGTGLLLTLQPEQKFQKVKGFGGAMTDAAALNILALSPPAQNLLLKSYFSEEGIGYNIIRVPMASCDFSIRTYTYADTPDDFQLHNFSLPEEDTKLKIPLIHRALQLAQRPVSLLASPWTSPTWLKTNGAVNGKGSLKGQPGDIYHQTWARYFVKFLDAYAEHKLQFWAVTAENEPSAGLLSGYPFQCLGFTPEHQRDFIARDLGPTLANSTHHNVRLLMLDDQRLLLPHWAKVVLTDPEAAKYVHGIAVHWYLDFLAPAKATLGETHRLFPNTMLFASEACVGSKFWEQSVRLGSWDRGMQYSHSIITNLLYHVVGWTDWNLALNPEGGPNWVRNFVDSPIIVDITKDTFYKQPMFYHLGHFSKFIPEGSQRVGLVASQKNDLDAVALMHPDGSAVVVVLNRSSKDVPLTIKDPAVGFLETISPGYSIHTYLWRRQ

The nature of assay [2]: AP1 Signaling Pathway (AID 357).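 Also: ME-180 reporter cells stimulated with EGF at its EC50 level; % is scaled to controls: 0 for no effect and ±100 for the full control effect.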 As to conditions: ME-180 AP-1-bla reporter, EGF-induced, beta-lactamase ratio, 5 h; at 7.69 µM (top of the series) unless noted. In outline:
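Modulation of EGF-driven AP-1 transcription was assessed with a beta-lactamase reporter in ME-180 cells. Compound and EC50 EGF were co-incubated 5 hours at 37 °C before 2.5-hour CCF4 loading at room temperature and dual-emission reading.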

Assay [3] addresses Cytochrome P450 1A2 (Homo sapiens) (UniProt P05177). In words: p450-cyp1a2 (AID 410; calls by dose curve; also: potency is read from the fitted curve at half-maximal effect). To be noted: recombinant CYP1A2, luciferin-ME demethylation, luminescence; series mostly up to 11.4 µM. In outline: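 Luminescent readout of luciferin formed from Luciferin-ME by human CYP1A2; data normalized against complete inhibition by 57 uM furafylline. Enzyme 20nM, substrate 100uM at Km, 100mM KPO4 buffer, 60 min reaction at room temperature.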

Assay [4] is described as follows: NFAT Signaling Pathway (AID 444).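 Also: carbachol stimulus at about its EC50 of 1 µM final; % is scaled to controls: 0 for no effect and ±100 for the full control effect.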 As to conditions: Jurkat NFAT-bla M1, carbachol, beta-lactamase ratio, 5 h; at 7.69 µM (top of the series) unless noted. In outline:
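Jurkat cells carrying an NFAT-driven β-lactamase reporter and co-transfected muscarinic M1 receptor were treated with compound plus carbachol (1 uM final, an EC50 level) for 5 h at 37 °C. CCF4 loading followed for 1 h at RT; 460/530 nm ratio gave %activity.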

Assay [5] is described as follows: Stat Signaling Pathway (AID 446).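 Also: ME-180 cervical cancer cells given 40 pM IL-6 alongside compound; SIE-controlled beta-lactamase reporter measured as 460/530 nm FRET emission ratio; % is scaled to controls: 0 for no effect and ±100 for the full control effect.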 To be noted: ME-180 SIE beta-lactamase reporter, IL-6 stimulated, 5 h; at 7.69 µM (top of the series) unless noted. In outline: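 ME-180 cells carrying a SIE-driven beta-lactamase reporter are stimulated with 40 pM IL-6 for 5 h at 37C in the presence of compound. The 460/530 nm FRET substrate ratio is read after 2.5 h at RT. Data are normalised to 300 pM IL-6 and to 125 nM JAK inhibitor controls.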

In assay [6] the target is Glucocorticoid receptor (Homo sapiens) (UniProt P04150). In words: GR-GFP Redistribution (AID 450;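 active = compounds whose dose series gives a full or clear partial fitted curve of increased nuclear translocation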; also: potency is read from the fitted curve at half-maximal effect). To be noted: U2OS GR-GFP nuclear translocation, laser cytometry, 2 h.
Glucocorticoid receptor (Homo sapiens), sequence (P04150 whole entry, looked up): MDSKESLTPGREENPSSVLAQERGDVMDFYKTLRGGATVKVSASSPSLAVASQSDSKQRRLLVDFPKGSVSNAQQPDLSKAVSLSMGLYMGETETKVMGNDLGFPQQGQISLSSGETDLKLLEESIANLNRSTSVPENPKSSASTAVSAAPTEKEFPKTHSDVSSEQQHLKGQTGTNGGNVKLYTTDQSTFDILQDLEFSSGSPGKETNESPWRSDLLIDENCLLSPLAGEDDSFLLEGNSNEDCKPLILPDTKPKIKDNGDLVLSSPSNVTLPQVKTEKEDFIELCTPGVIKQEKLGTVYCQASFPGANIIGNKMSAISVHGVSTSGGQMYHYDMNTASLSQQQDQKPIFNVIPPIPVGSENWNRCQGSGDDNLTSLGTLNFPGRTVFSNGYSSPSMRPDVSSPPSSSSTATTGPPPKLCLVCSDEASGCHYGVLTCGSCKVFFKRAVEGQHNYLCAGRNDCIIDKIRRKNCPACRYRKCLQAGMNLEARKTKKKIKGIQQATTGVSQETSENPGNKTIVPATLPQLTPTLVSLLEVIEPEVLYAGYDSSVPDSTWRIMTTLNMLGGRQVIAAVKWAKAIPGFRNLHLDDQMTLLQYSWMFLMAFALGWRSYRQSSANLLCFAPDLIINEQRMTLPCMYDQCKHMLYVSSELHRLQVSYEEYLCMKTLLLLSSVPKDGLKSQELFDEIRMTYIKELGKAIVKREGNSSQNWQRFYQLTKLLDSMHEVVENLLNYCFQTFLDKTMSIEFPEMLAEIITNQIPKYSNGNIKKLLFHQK
The target is the same in assay [7]. In words: GR-EFC Redistribution (AID 451; calls by dose curve; also: potency is read from the fitted curve at half-maximal effect). As to conditions: CHO-K1 GR-EFC translocation, beta-gal luminescence, 2 h. In outline:
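CHO-K1 cells stably expressing nuclear-localized β-gal enzyme acceptor and GR fused C-terminally to the enzyme donor fragment; ligand-driven nuclear translocation restores β-gal by complementation. Compounds titrated up to 46 uM final, 2 h at 37 °C; luminescence read.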

For assay [8], the target named is 3',5'-cyclic-AMP phosphodiesterase 4B (Homo sapiens) (UniProt Q07343). In words: qHTS Assay for Inhibitors of PDE-IV (AID 607; active = well fitted activation curve with a large enough effect in the main read-out, with a control signal flat, not every such curve was filed as active; also: % of control where 0% means no effect). As to conditions: HEK293 ACTOne CNG channel cells, membrane potential fluorescence; series mostly up to 22.9 µM. In outline: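 HEK293 ACTOne cells with CNG channel (1000/well), endogenous PDE4; membrane potential dye, compounds up to 22.9 uM final. Fluorescence Ex 535/Em 590; RO 20-1724 (100 uM final) as reference.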
3',5'-cyclic-AMP phosphodiesterase 4B (Homo sapiens), sequence (Q07343 whole entry, looked up): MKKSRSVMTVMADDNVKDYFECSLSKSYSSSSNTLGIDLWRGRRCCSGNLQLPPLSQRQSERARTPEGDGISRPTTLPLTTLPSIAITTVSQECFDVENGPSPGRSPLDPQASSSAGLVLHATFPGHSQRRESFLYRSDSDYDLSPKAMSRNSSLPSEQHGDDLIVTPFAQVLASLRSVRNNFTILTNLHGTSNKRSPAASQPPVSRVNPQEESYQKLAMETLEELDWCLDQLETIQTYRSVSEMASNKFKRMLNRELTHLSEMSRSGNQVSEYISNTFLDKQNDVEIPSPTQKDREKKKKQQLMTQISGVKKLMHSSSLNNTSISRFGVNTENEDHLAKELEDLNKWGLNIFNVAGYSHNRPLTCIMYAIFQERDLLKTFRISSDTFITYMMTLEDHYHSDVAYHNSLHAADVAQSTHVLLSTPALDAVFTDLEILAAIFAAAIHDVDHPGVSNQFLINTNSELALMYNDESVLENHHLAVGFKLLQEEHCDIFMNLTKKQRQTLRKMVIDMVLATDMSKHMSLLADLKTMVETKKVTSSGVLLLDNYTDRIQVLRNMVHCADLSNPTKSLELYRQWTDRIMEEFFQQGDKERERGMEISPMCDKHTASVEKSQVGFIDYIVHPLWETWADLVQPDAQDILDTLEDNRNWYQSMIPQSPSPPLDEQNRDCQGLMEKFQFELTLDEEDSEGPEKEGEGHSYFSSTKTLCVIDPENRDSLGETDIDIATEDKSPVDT

The target in assay [9] is Mitogen-activated protein kinase 10 (Mus musculus) (UniProt Q61831). Put plainly: JNK3 AlphaScreen Assay (AID 530).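 Also: kinase came from lysate of stimulated human HepG2 cells; signal reports phosphorylation of biotinylated GST-cJun 1-79 at Ser73 with 10 µM ATP; % is scaled to controls: 0 for no effect and ±100 for the full control effect.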 As to conditions: JNK3 lysate, c-Jun phosphorylation; series mostly up to 11.4 µM. In outline: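 Inhibitors reduce antibody binding to phosphorylated biotin-cJun, lowering AlphaScreen luminescence. Lysates from HepG2 cells pre-activated by IL-1beta plus TNF-alpha supplied JNK3; compounds were titrated.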

The target of assay [10] is Cytochrome P450 2C19 (Homo sapiens) (UniProt P33261). Put plainly: qHTS Assay for Inhibitors and Substrates of Cytochrome P450 2C19 (AID 899; active = well fitted curve in the direction sought with a large enough effect; an effect the other way counts as inactive or inconclusive; also: % is scaled to controls: 0 for no effect and ±100 for the full control effect; nearly all actives have a fitted effect of over 60% in size). As to conditions: recombinant CYP2C19, luciferin-H EGE luminescence; series mostly up to 11.4 µM. The method in brief:
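NADPH-dependent conversion of Luciferin-H EGE (10uM, at KM) by 5nM enzyme in 50mM KPO4, 60 min at 37C following 10 min compound preincubation. Stopped with luciferin detection buffer; luminescence read after 20 min.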

Assay [11] concerns the target Cytochrome P450 3A4 (Homo sapiens) (UniProt P08684). Put plainly: qHTS Assay for Activators of Cytochrome P450 3A4 (AID 885; active = well fitted curve in the direction sought with a large enough effect; an effect the other way counts as inactive or inconclusive; also: nearly all actives have a fitted effect of over 65% in size). As to conditions: recombinant CYP3A4, Luciferin-PPXE luminescence, 60 min; series mostly up to 11.4 µM. In outline:
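Human CYP3A4 (20 nM) with Luciferin-PPXE at 25 uM (its KM) in 200 mM KPO4; 10 min compound preincubation, then NADPH regeneration and 60 min reaction at RT. Luciferin read by luminescence; normalized to 57 uM ketoconazole full inhibition.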

Assay [12] in a line: qHTS Assay for Identification of Small Molecule Agonists for Hypoxia Response Element Signaling Pathway (AID 914; active = well fitted activation curve with a large enough effect in the signal ratio, with a control signal flat, not every such curve was filed as active; the % refers to the signal ratio; also: % of control where 0% means no effect). As to conditions: ME-180 (cervical carcinoma) HRE-bla reporter, beta-lactamase ratio, CoCl2, 17 h; activation: hits give high values. In outline: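 Compounds in a titration series were added to ME-180 reporter cells alongside an EC50 level of CoCl2. After 17 hours, beta-lactamase activity was read as the 460nm/530nm emission ratio of CCF4, giving AC50 values.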

The target of assay [13] is Cytochrome P450 2C9 (Homo sapiens) (UniProt P11712). In words: qHTS Assay for Inhibitors and Substrates of Cytochrome P450 2C9 (AID 883; active = well fitted curve in the direction sought with a large enough effect; an effect the other way counts as inactive or inconclusive; also: potency is read from the fitted curve at half-maximal effect; nearly all actives have a fitted effect of over 60% in size). As to conditions: recombinant CYP2C9, luciferin-H luminescence, 60 min; series mostly up to 11.4 µM. In outline:
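A luminogenic readout tracked human CYP2C9 (10nM) converting deoxyluciferin (100uM, at KM) in 25mM KPO4 during 60 min at 37C with regenerated NADPH. Values normalized to 57uM sulphaphenazole as complete inhibition.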

In assay [14] the target is Cytochrome P450 3A4 (Homo sapiens) (UniProt P08684). In words: qHTS Assay for Inhibitors and Substrates of Cytochrome P450 3A4 (AID 884; active = well fitted curve in the direction sought with a large enough effect; an effect the other way counts as inactive or inconclusive; also: potency is read from the fitted curve at half-maximal effect; nearly all actives have a fitted effect of over 50% in size). As to conditions: recombinant CYP3A4, Luciferin-PPXE luminescence; series mostly up to 57.1 µM. The method in brief:
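20 nM human CYP3A4 with 25 uM Luciferin-PPXE (at KM) in 200 mM KPO4, preincubated 10 min with compound; NADPH regeneration started a 60 min RT reaction. Luciferin detected by luminescence, normalized to 57 uM ketoconazole as full inhibition.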

Cytochrome P450 3A4 (Homo sapiens), sequence (P08684 whole entry, looked up): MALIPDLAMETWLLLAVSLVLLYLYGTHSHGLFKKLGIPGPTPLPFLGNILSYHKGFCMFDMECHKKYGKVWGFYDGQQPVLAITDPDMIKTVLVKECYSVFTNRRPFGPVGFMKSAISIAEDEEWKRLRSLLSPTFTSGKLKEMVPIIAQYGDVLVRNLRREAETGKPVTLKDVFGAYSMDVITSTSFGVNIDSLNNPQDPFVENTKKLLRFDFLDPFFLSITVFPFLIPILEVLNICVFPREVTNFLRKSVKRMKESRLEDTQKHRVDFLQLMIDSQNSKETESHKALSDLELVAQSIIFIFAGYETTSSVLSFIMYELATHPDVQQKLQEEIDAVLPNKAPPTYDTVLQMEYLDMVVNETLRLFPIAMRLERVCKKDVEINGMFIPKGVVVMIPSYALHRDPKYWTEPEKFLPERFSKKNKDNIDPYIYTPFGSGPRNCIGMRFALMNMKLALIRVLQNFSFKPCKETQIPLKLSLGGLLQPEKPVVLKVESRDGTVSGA
Cytochrome P450 1A2 (Homo sapiens), sequence (P05177 whole entry, looked up): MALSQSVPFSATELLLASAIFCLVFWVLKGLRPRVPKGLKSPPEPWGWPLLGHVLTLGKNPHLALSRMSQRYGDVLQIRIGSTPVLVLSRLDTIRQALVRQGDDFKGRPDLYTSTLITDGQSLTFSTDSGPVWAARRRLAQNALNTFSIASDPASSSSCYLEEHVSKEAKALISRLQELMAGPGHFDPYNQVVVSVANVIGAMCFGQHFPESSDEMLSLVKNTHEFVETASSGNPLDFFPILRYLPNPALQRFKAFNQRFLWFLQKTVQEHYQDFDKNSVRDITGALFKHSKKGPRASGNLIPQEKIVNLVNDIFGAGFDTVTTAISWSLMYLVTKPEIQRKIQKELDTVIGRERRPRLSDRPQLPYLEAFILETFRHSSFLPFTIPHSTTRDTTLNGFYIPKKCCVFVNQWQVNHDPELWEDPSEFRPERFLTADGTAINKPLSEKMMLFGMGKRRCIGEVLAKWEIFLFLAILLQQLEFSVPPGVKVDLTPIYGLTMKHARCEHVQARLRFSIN
Cytochrome P450 2C19 (Homo sapiens), sequence (P33261 whole entry, looked up): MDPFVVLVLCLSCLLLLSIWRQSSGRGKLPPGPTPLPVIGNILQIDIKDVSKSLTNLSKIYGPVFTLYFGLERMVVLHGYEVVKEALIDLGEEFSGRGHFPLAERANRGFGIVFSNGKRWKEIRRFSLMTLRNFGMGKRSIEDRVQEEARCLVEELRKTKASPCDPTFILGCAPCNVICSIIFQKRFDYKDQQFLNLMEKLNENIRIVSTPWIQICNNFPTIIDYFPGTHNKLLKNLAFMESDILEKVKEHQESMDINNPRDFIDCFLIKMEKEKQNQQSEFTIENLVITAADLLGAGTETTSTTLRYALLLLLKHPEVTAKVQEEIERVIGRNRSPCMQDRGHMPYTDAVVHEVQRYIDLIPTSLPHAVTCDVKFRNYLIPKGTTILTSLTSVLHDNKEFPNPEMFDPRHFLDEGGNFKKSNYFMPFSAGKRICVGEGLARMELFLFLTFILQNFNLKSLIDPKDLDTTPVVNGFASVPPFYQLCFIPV
Cytochrome P450 2C9 (Homo sapiens), sequence (P11712 whole entry, looked up): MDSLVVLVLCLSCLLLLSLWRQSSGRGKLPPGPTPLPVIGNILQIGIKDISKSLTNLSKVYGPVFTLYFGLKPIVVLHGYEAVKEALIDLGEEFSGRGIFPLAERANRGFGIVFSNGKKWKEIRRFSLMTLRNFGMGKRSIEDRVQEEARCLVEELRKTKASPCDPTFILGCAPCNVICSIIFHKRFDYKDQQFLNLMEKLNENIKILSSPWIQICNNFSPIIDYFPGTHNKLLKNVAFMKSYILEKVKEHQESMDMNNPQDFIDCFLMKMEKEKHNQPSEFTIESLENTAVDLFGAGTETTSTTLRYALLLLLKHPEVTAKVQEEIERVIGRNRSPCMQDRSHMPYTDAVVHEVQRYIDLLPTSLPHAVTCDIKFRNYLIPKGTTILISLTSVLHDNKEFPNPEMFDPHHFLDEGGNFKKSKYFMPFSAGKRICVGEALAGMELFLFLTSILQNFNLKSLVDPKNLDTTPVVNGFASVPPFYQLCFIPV

For `Cc1ccc(S(=O)(=O)N[C@H](C(=O)O)C(C)C)cc1`, the Potency in assay [1] was over 11.4 µM; in assay [6], over 46 µM; in assay [7] it was over 9.22 µM. Besides, the activity change, negative = inhibition was 9.07% in [2] and -0.0198% in assay [4]. Further, the Potency entry in assay [3] and in assay [8] was “inactive” throughout. For the same compound, the activity, negative = inhibition in assay [5] is -0.976%.
Turning to `N=C(N)SCC(=O)O`, the figures for the Potency in [1], in assay [6] and in [7] were over 11.4 µM, over 46 µM and over 9.22 µM, respectively. Further, the figures for the activity change, negative = inhibition in [2], in [3] and in assay [4] were -10.2%, -10.2% [at 2.29 µM] and 6.44%, respectively. For the same compound, the activity, negative = inhibition in assay [5] was -4.57%. For the same compound, the Potency entry in [9] and in [10] was “inactive” throughout.
For the compound `COc1ccc(CNc2ncnc3ccc(-c4ccccc4C#N)cc23)c(OC)c1`, the Potency in [1] is over 11.4 µM; in assay [3], 6.31 µM (active); in assay [6] it was over 46 µM; in [7] it was over 46 µM. The activity change, negative = inhibition in [2] is 13.2%; in assay [4], 8.27%. Also, in [5], the activity, negative = inhibition is -15%. Further, the Potency entry in [9] and in assay [11] was “inactive” each time.
In the case of `COc1ccc(/C=C(\C#N)C(N)=O)cc1OC`, the Potency was over 11.4 µM in assay [1], 3.16 µM (active) in assay [3], over 46 µM in assay [6] and over 9.22 µM in assay [7]. Besides, the figures for the activity change, negative = inhibition in assay [2] and in assay [4] were -5.77% and 11.6%, respectively. Further, in [5], the activity, negative = inhibition was -2.19%. For the same compound, the Potency entry in assay [8] is “inactive”.
As for `CC(C)N(CC(=O)O)CC(=O)O`, the Potency in assay [1] is over 11.4 µM; in assay [6], over 46 µM; in assay [7], over 9.22 µM. The activity change, negative = inhibition in [2] is 11.5%; in assay [4], 4.66%. Further, the Potency result in assay [3] and in assay [8] was “inactive” in each case. Further, in assay [5], the activity, negative = inhibition was 10.4%.
On to `O=C1CCC(c2ccccc2)=NN1c1nc2ccccc2s1`, for which the Potency in assay [1] was over 11.4 µM; in assay [3] it was 0.398 µM (active); in assay [6], over 46 µM; in assay [7], over 9.22 µM. Besides, the activity change, negative = inhibition was -11.1% in [2] and -3.68% in [4]. For the same compound, the activity, negative = inhibition in assay [5] was -10.7%. Besides, the Potency entry in [9] and in [8] was “inactive” throughout. The activation in assay [12] was -16.7%.
Take `O=C1C[C@H]2C(=O)[C@@H]1[C@@H](C(=O)O)[C@H]2C(=O)O`: the figures for the Potency in assay [1], in assay [6] and in [7] were over 11.4 µM, over 46 µM and over 9.22 µM, respectively. The activity change, negative = inhibition was 5.27% in assay [2] and 7.84% in assay [4]. In addition, the Potency entry in assay [3] and in assay [8] was “inactive” in each case. Moreover, the activity, negative = inhibition in assay [5] was -5.86%.
For `CC1(C)[C@@H]2CC[C@]1(CC(=O)O)[C@H](Cl)C2`, the values for the Potency in assay [1], in [6] and in assay [7] were over 11.4 µM, over 46 µM and over 9.22 µM, respectively. The figures for the activity change, negative = inhibition in [2] and in [4] were 9.82% and 2.95%, respectively. Moreover, the Potency result in [3], in [9] and in assay [8] was “inactive” throughout. The activity, negative = inhibition in assay [5] was 6.68%. In [12], the activation was 2.22%.
In the case of `CN(C)Cc1ccc(O)c(CN(C)C)n1`, the values for the Potency in assay [1], in [6] and in assay [7] were over 11.4 µM, over 46 µM and over 9.22 µM, respectively. Also, the activity change, negative = inhibition in [2] is 1.16%; in assay [4], 4.31%. Further, the Potency result in [3], in [9] and in [8] was “inactive” throughout. In addition, the activity, negative = inhibition in assay [5] was 0.249%. In addition, in [12], the activation was 2.88%.
`N[C@@H](Cc1c[nH]c2ccc([N+](=O)[O-])cc12)C(=O)O`: the Potency in assay [1] was over 11.4 µM; in assay [6], over 46 µM; in assay [7], over 9.22 µM. In addition, the activity change, negative = inhibition in assay [2] is -1.05%; in [4], -4.18%. Besides, the Potency entry in [3], in assay [9] and in assay [8] was “inactive” in each case. The activity, negative = inhibition in [5] is 3.4%. Besides, the activation in [12] was -2.55%.
With `N=C(N)SCc1cc(Cl)cc(Cl)c1O`, the Potency in assay [1] is over 11.4 µM; in assay [3] it was 5.01 µM (active); in assay [6], over 46 µM; in assay [7], over 9.22 µM. Also, the activity change, negative = inhibition is 3.73% in assay [2] and 5.42% in assay [4]. Moreover, in assay [5], the activity, negative = inhibition was 2.98%. The Potency result in assay [9] and in assay [8] was “inactive” in each case. For the same compound, the activation in assay [12] is -24.5%.
Consider `O=C1C(=O)c2ccccc2C(O)=C1C(CCc1ccccc1)C1=C(O)c2ccccc2C(=O)C1=O`, for which the Potency in [1] was over 11.4 µM; in assay [6], over 46 µM; in assay [7], over 9.22 µM; in assay [13] it was 3.16 µM (active). For the same compound, the activity change, negative = inhibition in assay [2] was -6.25%; in [3] it was -21.3% [at 2.29 µM]; in assay [4], 6.66%. The activity, negative = inhibition in assay [5] was -1.13%. For the same compound, the Potency entry in assay [8] was “inactive”.
Regarding `NC(=O)Nc1n[nH]c(-c2ccccc2)n1`, the Potency in assay [1] is over 11.4 µM; in assay [3] it was 3.16 µM (active); in assay [6], over 46 µM; in assay [7], over 9.22 µM. In addition, the activity change, negative = inhibition was 4.22% in assay [2] and -3.57% in assay [4]. In addition, the activity, negative = inhibition in assay [5] was 2.91%. Also, the Potency entry in assay [9] and in assay [8] was “inactive” each time. Further, the activation in [12] is 12.6%.
Take `Cc1nc2cnc(N3CCOCC3)nc2n(Cc2cccs2)c1=O`: the Potency in [1] was over 11.4 µM; in [3] it was 2 µM (active); in [6] it was over 9.22 µM; in assay [7], over 46 µM. In addition, the activity change, negative = inhibition is -18.4% in assay [2] and -3.19% in assay [4]. Also, in assay [5], the activity, negative = inhibition was -5.33%. Further, the Potency entry in [9] and in [11] was “inactive” throughout.
Regarding `O=C(O)/C=C\C(=O)Nc1ccc2c(c1)C(=O)c1cc(F)ccc1-2`, the Potency in [1] was over 11.4 µM; in assay [3], 0.794 µM (active); in assay [6], over 46 µM; in assay [7] it was over 9.22 µM; in assay [14], 3.16 µM (active). The activity change, negative = inhibition in assay [2] was -12.9%; in [4] it was 9.23%. For the same compound, the activity, negative = inhibition in assay [5] was 0.748%. Besides, in assay [9], the Potency result is “inactive”.
